RE007 growth inh – less growth of the S. pombe RE007 Vpr strain; Potency, µM (doses to about 92.2 µM), for the others: at the top dose activity change, negative = less growth, actives largely listed as inhibitors; AID 651644; hit rate 0.21% among 360,000; S. pombe RE007 Vpr strain, BacTiter-Glo ATP luminescence, 24 h; active = well fitted falling curve with a large enough effect; inconclusive = small, poorly fitted or top-dose-only effect; inactive = no such curve, though single readings can be large or run the other way; also: nearly all actives have a fitted effect of over 50% in size
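Fission yeast RE007 carrying one integrated HIV-1 vpr copy, seeded at OD 0.01 in PMG+AL medium with 23 nL pinned compound. Grown 24 h at 30 degrees; viability read by BacTiter-Glo luminescence after 5 min.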
LmPK inhibitor – inhibitors of Leishmania mexicana pyruvate kinase | purified LmPK, Kinase-Glo ATP luminescence, 1 h | Q27686 | hit rate 0.37% among 290,000 | Potency, µM (series often up to 57.5 µM), inactives show at the highest dose activity change, negative = inhibition, actives largely listed as inhibitors | AID 1721
Target sequence (Q27686 whole entry, looked up): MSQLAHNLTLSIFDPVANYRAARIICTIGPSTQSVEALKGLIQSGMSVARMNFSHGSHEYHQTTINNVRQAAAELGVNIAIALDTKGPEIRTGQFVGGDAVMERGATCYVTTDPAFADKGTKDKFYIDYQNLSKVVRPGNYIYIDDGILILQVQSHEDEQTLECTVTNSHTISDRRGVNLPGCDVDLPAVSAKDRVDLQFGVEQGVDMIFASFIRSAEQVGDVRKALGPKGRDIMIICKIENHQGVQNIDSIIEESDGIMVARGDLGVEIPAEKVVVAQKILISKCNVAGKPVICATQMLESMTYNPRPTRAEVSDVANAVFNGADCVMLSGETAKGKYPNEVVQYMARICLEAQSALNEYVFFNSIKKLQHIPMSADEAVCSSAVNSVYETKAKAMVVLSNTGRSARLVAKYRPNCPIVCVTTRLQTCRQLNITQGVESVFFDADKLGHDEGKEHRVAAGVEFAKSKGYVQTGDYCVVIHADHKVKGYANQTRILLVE
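0.1 nM LmPK, 0.5 mM PEP, 0.1 mM ADP; 50 mM imidazole pH 7.2, 7 mM MgCl2, 50 mM KCl; 1 h RT. Kinase-Glo luminescence readout, normalized to no-enzyme (full inhibition) and uninhibited wells.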
Sm TGR block – inhibitors of Schistosoma mansoni thioredoxin glutathione reductase; Potency, µM (doses to about 114 µM), without a hit: top-dose activity change, negative = inhibition, usual class: inhibitors; purified TGR, DTNB reduction, TNB absorbance 405 nm; hit rate 3% among 360,000; Q962Y6; also: nearly all actives have a fitted effect of over 60% in size
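Kinetic colorimetric format: TGR-catalysed, NADPH-driven DTNB reduction monitored via TNB absorbance. Enzyme dispensed at 20 nM; compound exposure 15 min at room temperature before reaction start.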
TbPYK inhibitor – inhibitors of Trypanosoma brucei pyruvate kinase. Q57TT1. TbPYK enzyme, Kinase-Glo Plus ATP luminescence, 45 min. Potency, µM (highest dose often 76.8 µM), for inactives: top-dose activity, negative = inhibition, actives largely listed as inhibitors. hit rate 0.12% among 410,000; also: nearly all actives have a fitted effect of over 50% in size
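ADP (130 uM final) triggers the TbPYK reaction after compound addition; incubation is 45 min at room temperature. Kinase-Glo Plus is then added and luminescence imaged. Normalized data are fitted to concentration-effect curves.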
* = called active by the depositor; ? = inconclusive; / = no result given; ! = repeats disagree; [ ] = another dose, or the depositor's remark. Compounds with a hit are over-represented: about 3% of the library has one in this group of screens. Unless noted, calls follow the shape of the dose curve; as a rule, active = well fitted curve in the direction sought with a large enough effect; inconclusive = small, poorly fitted or top-dose-only effect, or another doubt; inactive = no such curve, though single readings can be large; an effect the other way counts as inactive or inconclusive. % is scaled to controls: 0 for no effect and ±100 for the full control effect; potency is read from the fitted curve at half-maximal effect.

SMILES	RE007 growth inh	LmPK inhibitor	Sm TGR block	TbPYK inhibitor
CCC(c1c(C)[nH]oc1=O)c1c(C)[nH]oc1=O	-1%	0%	25µM*	-10%
Cc1ccc(S(=O)(=O)N(C)C(C)CCc2ccco2)cc1 (configuration not stated)	23%	/	50µM*	1%
COc1ccc(C(c2c(O)ccc3ccccc23)N2CCOCC2)c(OC)c1 (configuration not stated)	-5%	5%	3.5µM*	0%
Cc1cc(C(=O)Nc2ccccn2)cs1	-18%	14µM*	-3%	-16%
CCN1CCOC(CC(=O)Nc2cccc([N+](=O)[O-])c2)C1=O (configuration not stated)	?	2%	11µM*	3%
CC(=O)c1ccc(NC(=O)COCc2cc(-c3ccc(F)cc3)on2)cc1	/	/	2%	4%
O=C(O)CCCCCNS(=O)(=O)c1cccc2c1C(=O)c1ccccc1C2=O	?	1%	50µM*	9%
Cc1cc2c(N)cccc2nn1	-11%	?	25µM*	-11%
CCn1c(SCC(=O)c2ccccc2)nc2sc3c(c2c1=O)CCN(C)C3	-9%	-1%	18µM*	0%
CN(C)[C@@H]1C(=O)C(C(N)=O)=C(O)[C@@]2(O)C(=O)C3=C(O)c4c(O)cccc4[C@@](C)(O)C3[C@H](O)C12 (some centres not stated)	0%	/	8.9µM*	-13%
Cc1ccccc1NC(=O)Cc1nc(COC(=O)c2ccc(S(C)(=O)=O)c([N+](=O)[O-])c2)cs1	9%	/	2.8µM*	7%
COc1ccccc1N1C(=O)c2cccnc2C1=O	-12%	-3%	56µM*	-2%
O=C(N/N=C/c1ccc2c(c1)OCO2)c1ccccn1	-16%	11µM*	-27%	-17%
CC1(C)CC(=O)C(C=NCCN2CCN(C(=O)C34CC5CC(CC(C5)C3)C4)CC2)=C(O)C1	4%	4%	25µM*	2%
Cn1c(Cl)nc2ccccc21	4%	-3%	1%	1%
O=c1c(=O)n(-c2cccc(Cl)c2)ccn1Cc1cccc(F)c1	/	/	-19%	-5%
CCCCN(C)C(=O)c1ccc(CS(=O)(=O)c2ccccc2C)o1	-18%	7%	25µM*	-7%
CCOC(=O)C1=C(O)/C(=C\c2ccc(O)c(OCC)c2)N=C1C	-10%	-3%	40µM*	-5%
CCCCc1c(C)c(C#N)c2nc3ccccc3n2c1Cl	/	4%	3.5µM*	/
C=CCNC(=S)Nc1ccc(C)c(S(=O)(=O)N2CCCCC2)c1	11%	1%	35µM*	-3%
CCN(CC)c1ccc(S(=O)(=O)N2CCCCC2)cc1NC(=O)C1CCC1	19%	/	50µM*	5%
COc1ccc2c(CCN)c[nH]c2c1	0%	-4%	3%	-9%
COc1ccc(CNC(=O)c2noc(C(C)C)c2[N+](=O)[O-])cc1	1%	-3%	-13%	-6%
Oc1ccc(/C=N/Nc2ccnc3cc(Cl)ccc23)c(O)c1O	-15%	-11%	-28%	?
COc1cc(NC(=O)Nc2c[nH]c(=O)[nH]c2=O)cc(OC)c1OC	/	/	6%	-8%
SMILES	RE007 growth inh	LmPK inhibitor	Sm TGR block	TbPYK inhibitor
C=CCNC(=S)Nc1ccc2nc(C)c(C)nc2c1	-6%	-3%	40µM*	-20%
C#CCNC(=O)C1=C[C@@H](c2ccc(C(F)(F)F)cc2)C[C@@H](OCCCCO)O1	7%	5%	22µM*	2%
CCCn1c(CN2CCN(c3ccc(OC)cc3)CC2)nc2c1c(=O)[nH]c(=O)n2C	/	/	4%	-3%
CCOC(=O)c1ccc(NC(=O)C2=C(C)C(=O)OC23CCN(C(C)=O)CC3)cc1	/	/	-2%	-4%[15.4 µM]
Nc1cc(N2CCNCC2)c([N+](=O)[O-])cc1Cl	6%	-5%	-11%	-3%
Cc1cc(C(=O)COC(=O)c2cc(O)c3ccccc3c2O)c(C)n1CC1CCCO1 (configuration not stated)	-16%	-20%	20µM*	?
Cc1ccccc1Cn1c2ccccc2c2cnn(CC(=O)NCCc3ccccc3)c(=O)c21	/	/	-7%	-5%
Oc1cc2c(cc1O)C(c1ccccc1)CNCC2 (configuration not stated)	-12%[18.4 µM]	/	/	?
Cc1c([N+](=O)[O-])c(C(=O)Sc2ccc(Br)cc2)nn1C	?	6%	0.5µM*	0%
C(=N\n1cnnc1)/c1cccc(Oc2ccccc2)c1	8%	-4%	-17%	12%
N#Cc1cn(-c2ccccc2)nc1-c1ccc2c(c1)OCCO2	12%	2%	-3%	-3%
CC(=O)OCC1=C(C(=O)O)N2C(=O)C(NC(=O)c3ccc(COc4ccc(Cl)cc4)o3)C2SC1 (configuration not stated)	7%	-5%	22µM*	1%
CCOCCCNC1=C(Cl)C(=O)c2ccccc2C1=O	?	?	1.8µM*	?
O=P(C(Cl)Cl)(N1CCOCC1)N1CCOCC1	7%	0%	-8%	1%
O=S(=O)(c1ccccc1F)N(Cc1ccco1)Cc1nnc(-c2ccccc2Br)o1	15%	3%	16µM*	1%
CCN(CC)c1ccc(C=Nc2ccccc2)c(O)c1	-22%	-6%	-10%	6%
O=C(O)/C=C/C(=O)NCCc1ccccc1	-13%	0%	-20%	1%
Cc1cnc(C(=O)Nc2ccc(F)cc2)cn1	-18%	?	0%	-5%
O=C(NC1(C(F)(F)F)NC(=O)N(Cc2ccco2)C1=O)c1cccs1 (configuration not stated)	0%	1%	35µM*	1%
NC(=O)N\N=C/C=C/C=C/c1ccc(F)cc1	5%	4%	25µM*	-2%
COc1ccc(N2CCN(C(CNC(=O)c3ccc(C)cc3)c3ccc4c(c3)OCO4)CC2)cc1 (configuration not stated)	/	/	5%	-8%
CCOc1ccc(NC(=O)Cn2sc3nc(C)cc(C)c3c2=O)cc1	-16%	-16%	0%	5.6µM*
COc1ccc(C(C(=O)NCC2CCCO2)N(C(=O)Cn2nnc3ccccc32)c2ccccc2C(C)=O)cc1OC (configuration not stated)	-6%	-1%	5%	-3%
CNC(=O)c1c(NC(=O)/C=C/c2ccccc2)sc2c1CCC2	/	/	35µM*	0%
COc1ccc(S(=O)(=O)N2CCOCC2)cc1NC(=O)C1CC(=O)N(c2ccc3c(c2)OCCO3)C1 (configuration not stated)	14%	/	/	-2%
SMILES	RE007 growth inh	LmPK inhibitor	Sm TGR block	TbPYK inhibitor
O=C(C(Cc1ccccc1)N1C(=O)C2C3C=CC(C3)C2C1=O)N1CCCCCC1 (configuration not stated)	2%	7%	79µM*	1%
O=[N+]([O-])c1ccc([As](=O)(O)O)cc1	/	/	/	-7%
COc1ccc(C2CC(=O)c3cc(-c4nc(-c5cccc([N+](=O)[O-])c5)cs4)c(=O)n(-c4ccccc4C)c3C2)cc1 (configuration not stated)	/	/	-12%	3%
Cc1ccc(CNC(=O)c2ccc(-n3c(C)cc4c3CCCC4)cc2)cc1	/	/	?	0%
CC1Cc2ccccc2N1CC(=O)Nc1ccc(N2CCOCC2)cc1 (configuration not stated)	4%	-3%	-3%	-5%
COc1ccc(NC(=O)Cn2ccn(-c3ccccc3)c(=O)c2=O)cc1	/	/	-3%	-3%
O=C(/C=C/c1ccco1)NCCc1ccccc1	0%	1%	7.9µM*	0%
O=C1C(Cl)=C(N2CCC(C(=O)O)CC2)C(=O)c2ccccc21	-24%	?	-2%	1%
CC1CC(=Cc2ccc(N)cc2)C(=O)O1 (configuration not stated)	-6%	/	/	8%
O=C(CCN1C(=O)C2C3C=CC(C4CC34)C2C1=O)Oc1ccc(Br)cc1 (configuration not stated)	10%	0%	12%	1%
